{
  "source": "the supplement of paper PMC13380429",
  "note": "Counter-ions that a name gives are not always drawn. A number with no mark means an inactive call.",
  "data": [
    {"tested_on": "Vero E6 infected with SARS-CoV-2", "assay": "SARS-CoV-2 infection rate relative to infected DMSO; higher = more infection, active = 60 or less", "conditions": "24 h", "units": {"SARS-CoV-2 infection rate": "%"}, "values": [
      {"smiles": "CC(C)NCC(O)c1ccc(N)c(C#N)c1", "note": "(configuration not stated) [cimaterol] (10 µM)", "SARS-CoV-2 infection rate": 104},
      {"smiles": "Cc1cc(=O)n(-c2ccccc2)[nH]1", "note": "[N-demethylantipyrine] (10 µM)", "SARS-CoV-2 infection rate": 101},
      {"smiles": "COc1cccc2cc(-c3nc([C@H]4CC[C@H](C(=O)O)CC4)n4ncnc(N)c34)[nH]c12", "note": "(0.833333 µM)", "SARS-CoV-2 infection rate": 112},
      {"smiles": "CN(C)CCNc1nc2cc(O)ccc2c2c1C(=O)c1ccccc1-2", "note": "(10 µM)", "SARS-CoV-2 infection rate": 106},
      {"smiles": "COc1cccc2c1C(=O)c1c(O)c3c(c(O)c1C2=O)C[C@@](O)(C(=O)CO)C[C@@H]3O[C@H]1C[C@H](N)[C@@H](O)[C@H](C)O1", "note": "[Epirubicin Hydrochloride] (10 µM)", "SARS-CoV-2 infection rate": 108},
      {"smiles": "CO[C@@]12[C@H](COC(N)=O)C3=C(C(=O)C(C)=C(N)C3=O)N1C[C@@H]1N[C@@H]12", "note": "[mitomycin-C] (10 µM)", "SARS-CoV-2 infection rate": 104},
      {"smiles": "Cn1c(=O)c2c(ncn2CCO)n(C)c1=O", "note": "[etofylline] (10 µM)", "SARS-CoV-2 infection rate": 104},
      {"smiles": "O=C1NC(=O)/C(=C/c2ccc3nccc(-c4ccncc4)c3c2)S1", "note": "(0.833333 µM)", "SARS-CoV-2 infection rate": 108},
      {"smiles": "CC(C)c1cc(-c2ccc(F)c3ccccc23)nc(N)n1", "note": "(10 µM)", "SARS-CoV-2 infection rate": 108},
      {"smiles": "C[C@@H](c1nc(-c2ccc(C#N)cc2)cs1)[C@](O)(Cn1cncn1)c1cc(F)ccc1F", "note": "[isavuconazole] (10 µM)", "SARS-CoV-2 infection rate": 113},
      {"smiles": "CCCCc1ccc(NS(=O)(=O)c2ccc(F)cc2)cc1", "note": "(10 µM)", "SARS-CoV-2 infection rate": 102},
      {"smiles": "CCCCCCCCCCCCCC(=O)[O-].CCCCCCCCCCCCCC(=O)[O-].N[C@@H]1CCCC[C@H]1N.[Pt+2]", "note": "[miriplatin] (10 µM)", "SARS-CoV-2 infection rate": 114},
      {"smiles": "c1ccc2nc(C3=NCCN3)ccc2c1", "note": "(10 µM)", "SARS-CoV-2 infection rate": 93},
      {"smiles": "CCOc1nc2cccc(C(=O)OC(C)OC(=O)OC3CCCCC3)c2n1Cc1ccc(-c2ccccc2-c2nn[nH]n2)cc1", "note": "(configuration not stated) [candesartan-cilexetil] (10 µM)", "SARS-CoV-2 infection rate": 92.5},
      {"smiles": "CCC(C)(Oc1ccc(C2(c3ccc(OC(C)(CC)C(=O)O)cc3)CCCCC2)cc1)C(=O)O", "note": "(configuration not stated) [clinofibrate] (10 µM)", "SARS-CoV-2 infection rate": 112},
      {"smiles": "CCC(=O)O[C@H]1[C@H](O[C@@H]2[C@@H](C)[C@H](O[C@H]3C[C@@](C)(OC)[C@@H](O)[C@H](C)O3)[C@@H](C)C(=O)O[C@H](CC)[C@@](C)(O)[C@H](O)[C@@H](C)C(=O)[C@H](C)C[C@@]2(C)O)O[C@H](C)C[C@@H]1N(C)C", "note": "[erythromycin-estolate] (10 µM)", "SARS-CoV-2 infection rate": 114},
      {"smiles": "CCOC(=O)CNC(=O)[C@@H]1CCCN1C(=O)Cc1ccccc1", "note": "(10 µM)", "SARS-CoV-2 infection rate": 104},
      {"smiles": "C=C[C@]1(C)C[C@@H](OC(=O)CS[C@@H]2C[C@H]3CC[C@@H](C2)N3C)[C@]2(C)[C@H](C)CC[C@]3(CCC(=O)[C@H]32)[C@@H](C)[C@@H]1O", "note": "[retapamulin] (10 µM)", "SARS-CoV-2 infection rate": 109},
      {"smiles": "CC(C)(Oc1ccc(C(=O)c2ccc(Cl)cc2)cc1)C(=O)O", "note": "[fenofibric-acid] (10 µM)", "SARS-CoV-2 infection rate": 97},
      {"smiles": "CN(C)C(=S)SC(=S)N(C)C", "note": "[tetramethylthiuram-monosulfide] (10 µM)", "SARS-CoV-2 infection rate": 116},
      {"smiles": "COc1ccc(C2C(=O)c3ccccc3C2=O)cc1", "note": "[anisindione] (10 µM)", "SARS-CoV-2 infection rate": 114},
      {"smiles": "C[C@@]1(C(=O)O)NCCc2cc(O)c(O)cc21", "note": "[salsolinol-1-carboxylic-acid] (10 µM)", "SARS-CoV-2 infection rate": 97.5},
      {"smiles": "Cc1ccc(F)c(NC(=O)Nc2ccc(-c3cccc4[nH]nc(N)c34)cc2)c1", "note": "[linifanib] (10 µM)", "SARS-CoV-2 infection rate": 118},
      {"smiles": "CO[C@H]1C[C@H](O[C@H]2CC[C@@]3(C)[C@H](CC[C@@H]4[C@@H]3CC[C@]3(C)[C@@H](C5=CC(=O)OC5)[C@@H](OC(C)=O)C[C@]43O)C2)O[C@@H](C)[C@@H]1O", "note": "[oleandrin] (0.833333 µM)", "SARS-CoV-2 infection rate": 118},
      {"smiles": "N#C/C(=C1/SC[C@@H](c2ccc(Cl)cc2Cl)S1)n1ccnc1", "note": "[luliconazole] (10 µM)", "SARS-CoV-2 infection rate": 104},
      {"smiles": "O=C(/C=C/c1c(C(=O)O)[nH]c2cc(Cl)cc(Cl)c12)Nc1ccccc1", "note": "[gavestinel] (10 µM)", "SARS-CoV-2 infection rate": 108},
      {"smiles": "NC(=O)N/N=C/c1ccc([N+](=O)[O-])o1", "note": "[nitrofurazone] (10 µM)", "SARS-CoV-2 infection rate": 105}
    ]}
  ]
}
